# Compounds with a hit are over-represented: about 6% of the library has one in this group of screens.
# DRD3 antagonist = antagonists of human D3 dopamine receptor; P35462; D3R cells, DiscoveRx beta-arrestin luminescence, antagonist mode; hits give low values; max response, negative = inhibition, %; 360,000 tested, 2.5% active; in the data active = max response below about -50%; inconclusive = no clear call, values can overlap the other calls; also: % is scaled to controls: 0 for no effect and ±100 for the full control effect
#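 Cells plated overnight at 1500 cells/well, then exposed to library compounds with dopamine controls for 90 minutes at 37 degrees C. DiscoveRx reagent added for 30–60 minutes at room temperature; luminescence read, quantitative HTS format.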
# BCR signal inh = chronic active BCR signaling inhibition. ABC-DLBCL IkBa-CBG/CBR reporter, luminescence ratio, 4 h. Potency, µM (highest dose often 46.1 µM), for inactives: top-dose activity change, negative = inhibition, most hits filed as inhibitors. AID 493014. 340,000 tested, 0.05% active; active = well fitted inhibition curve with a large enough effect in the signal ratio, with a control signal flat, not every such curve was filed as active; inconclusive = small, poorly fitted or top-dose-only effect, or effect the other way, or a change in a side signal; the % refers to the signal ratio;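 also: potency is read from the fitted curve at half-maximal effect; plate controls were basal doxycycline-induced cells for no effect and cells given 10 µM MG132 for full effect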
#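 Cell line TMD8 (human ABC DLBCL), stably expressing tet-inducible CBG68-IkBa fusion and CBR; IMDM/0.5% FBS; cpd up to 46 uM; dox induction, 4 h, 37C/5% CO2; dual luminescence; green/red ratio; MG132 control.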
# D1 antag = antagonists of human D1 dopamine receptor | P21728 | HEK293 TREx D1 cells, calcium flux, dopamine EC80; hits give low values | activity change, negative = inhibition, % at 10 µM | 360,000 tested, 3.2% active; in the data active = activity change below about -30%; also: % is scaled to controls: 0 for no effect and ±100 for the full control effect
# Target sequence (P21728 whole entry, looked up): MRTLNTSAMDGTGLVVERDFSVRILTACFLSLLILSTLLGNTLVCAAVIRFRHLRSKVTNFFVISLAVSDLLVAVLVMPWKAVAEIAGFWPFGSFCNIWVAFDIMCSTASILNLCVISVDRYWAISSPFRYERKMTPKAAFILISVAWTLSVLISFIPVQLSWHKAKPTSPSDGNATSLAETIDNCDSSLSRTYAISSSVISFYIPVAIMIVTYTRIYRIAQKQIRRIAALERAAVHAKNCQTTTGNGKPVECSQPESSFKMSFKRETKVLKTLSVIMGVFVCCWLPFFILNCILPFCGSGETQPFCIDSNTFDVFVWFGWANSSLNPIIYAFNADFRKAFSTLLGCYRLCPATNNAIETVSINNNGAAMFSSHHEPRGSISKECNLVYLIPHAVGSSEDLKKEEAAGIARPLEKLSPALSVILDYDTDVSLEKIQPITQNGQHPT
#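 Compound effects on dopamine-evoked calcium signalling were measured in tetracycline-induced HEK293 Trex D1 cells. Dopamine at EC80 followed a 180 s compound pre-read, and fluorescence was tracked kinetically for 180 s more.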
# D1 potentiator = human D1 dopamine receptor positive modulation. potentiation, % at 10 µM. AID 504651. 360,000 tested, 0.036% active. HEK293 TREx D1 cells, calcium flux, dopamine EC20 potentiation. P21728; in the data active = potentiation above about 30%; also: 0% is about no effect
# D1 agonist = agonists of human D1 dopamine receptor. HEK293 T-REx D1 cells, calcium flux, agonist mode. 360,000 tested, 1% active. activation, % at 2 µM. P21728; in the data active = activation above about 30%; also: 0% is about no effect
#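 Tetracycline-induced HEK293 TREx D1 cells, force-coupled to calcium signalling, were dye-loaded with a no-wash calcium kit. Compound was pin-added after a 10 s baseline. Fluorescence was read kinetically at 1 cycle/s for 180 s, with calcium rises flagged as agonism.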
# D3 ag = agonists of human D3 dopamine receptor; P35462; D3R DiscoveRx beta-arrestin cells, luminescence, 90 min; max activation, %; 410,000 tested, 0.58% active; AID 652048; in the data active = max activation above about 30%; also: 0% is about no effect
#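 Agonist-mode cell screen: cells plated at 1500/well and incubated overnight at 37 °C, then exposed to library compounds for 90 min at 37 °C. Detection reagent was added for 30–60 min at room temperature, and luminescence was read.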
# * hit, by the source's call; ? = inconclusive; · = no result shown.
SMILES,DRD3 antagonist,BCR signal inh,D1 antag,D1 potentiator,D1 agonist,D3 ag
CSc1cccc(N2CC(C(=O)Nc3ccccc3N3CCCC3)CC2=O)c1 (stereo not given),5.0,3.9%,-31.6*,-7.7,1.0,-3.6
COc1ccc(OC)c(-c2cc(C(=O)NCc3ccco3)no2)c1,-54.1*,?,-33.5*,-16.2,3.2,-27.4
CC(=O)N1N=C(c2ccc(C)cc2)OC1c1ccc(Br)cc1 (stereo not given),7.9,?,-30.4*,4.1,4.1,-3.5
CCOc1ccc(CCNC(=O)c2cc3c(=O)oc4ccc(C)cc4c3s2)cc1OCC,·,·,12.4,-3.5,0.4,1.6
COc1ccc(-n2nc3c(c2NC(=O)C24CC5CC(CC(C5)C2)C4)CS(=O)C3)cc1 (stereo not given),-55.7*,-21.1%,-5.7,·,1.4,-3.5
Cc1ccc(S(=O)(=O)c2nc(-c3ccccc3Cl)oc2N2CCN(C)CC2)cc1,-54.7*,?,·,·,·,-17.1
COc1ccc(NS(=O)(=O)c2ccc(N3CCCC3)c(N)c2)cc1,4.5,-2.6%,-5.7,-5.5,38.0*,4.4
CCO[C@@H]1OC(C(=O)N2CCOCC2)=C[C@H](c2ccccc2)[C@H]1CCCO,-64.5*,-6.5%,-5.5,-1.8,-0.1,-1.4
Cc1cccc2c1N(Cc1ccccc1OCCC(C)C)C(=O)C2=O,·,·,-0.1,-2.1,4.7,0.5
COc1ccc(CCNC(=O)CN2C(=O)COc3ccc(S(=O)(=O)N4CCCCCC4)cc32)cc1OC,·,·,-3.2,-1.1,17.0,-15.3
CCOC(=O)c1cc(C)n(CC2CCC(C(=O)Nc3ccc(OCC)cc3)CC2)c1C (stereo not given),·,·,6.3,-1.9,2.4,5.5
Cc1ccc(Cl)cc1NC(=O)C(=O)NCCc1sc(-c2ccc(F)cc2)nc1C,·,·,10.4,-0.1,16.6,12.6
Cc1[nH]c2ccccc2c1/C=N/NC(=O)c1cc(C(C)(C)C)[nH]n1,-58.8*,-9.2%,9.8,-0.8,0.2,-42.6
Cc1ccccc1NC(=O)c1sc2nc3n(c(=O)c2c1C)N=C(c1ccccc1)CS3,·,·,-5.5,0.8,-1.5,1.9
CC(C)Nc1nc(Oc2ccc(Cl)cc2Cl)cc(C(F)(F)F)n1,?,2.0%,2.4,2.0,9.8,0.9
CCOC(=O)C(CC)Sc1nnc2[nH]c(=O)cc(C)n12 (stereo not given),·,?,·,-0.8,-1.3,-15.5
COc1cccc(NC(=S)N(CCCN2CCCC(C)C2)Cc2cccs2)c1 (stereo not given),-80.2*,-6.1%,-13.3,-0.7,3.4,-11.0
O=C(c1ccc(=O)oc1)N1CCCc2ccccc21,-63.3*,-1.2%,8.6,-0.6,4.1,-1.0
CC(C)OC(=O)CSc1nnc(-c2cccnc2)n1N,-11.2,-1.5%,-30.6*,-5.4,2.2,7.0
CCCCn1c(CN2CCN(c3cccc(Cl)c3)CC2)nc2c1c(=O)n(C)c(=O)n2C,0.0,0.6%,-31.4*,19.4,5.7,2.4
CCOC(=O)c1cccc(NC(=O)c2cc3sccc3n2C)c1,39.5,?,-31.8*,-7.5,1.5,6.1
CCOCCCNc1nc2ccccc2n2c(CC)nnc12,·,·,-2.6,-2.0,0.2,-8.6
O=C(NCCCN1CCN(c2ccc(F)cc2)CC1)C1COc2ccccc2C1 (stereo not given),·,·,-6.2,-5.0,10.7,-26.1
CC(=O)c1ccc(C(=O)N2CCc3c([nH]c4ccccc34)C2c2cccc(C)n2)s1 (stereo not given),-56.5*,?,-3.3,-7.2,0.1,-33.2
Cc1nn(C2CCS(=O)(=O)C2)c2nc(C3CC3)cc(C(=O)Nc3cccc(C#N)c3)c12 (stereo not given),-21.3,-1.2%,-35.9*,-6.3,6.4,-21.2
SMILES,DRD3 antagonist,BCR signal inh,D1 antag,D1 potentiator,D1 agonist,D3 ag
CC1CCN(CCCCOc2ccc(Br)cc2)CC1,-51.8*,-5.6%,-10.5,-5.4,11.0,-17.5
O=C(Nc1cccc(F)c1)Nc1ccccn1,17.1,-3.1%,-37.3*,-5.0,0.3,-3.9
O=C(CSc1nccc(=O)[nH]1)NCc1ccc2c(c1)OCO2,2.6,-0.6%,-35.1*,2.5,1.6,-5.6
O=C(Nc1cccc(C(F)(F)F)c1)c1ccc(F)c(S(=O)(=O)N2CCc3ccccc3C2)c1,·,10.6%,-14.8,1.9,-0.3,-11.2
Cc1ccccc1NC(=O)CCNC(=O)Cn1ccc2ccccc2c1=O,·,·,-35.4*,0.9,3.3,-10.5
CCOC(=O)c1c(C)[nH]c(C)c1S(=O)(=O)N1CCC(C(=O)NCc2cccc(C)c2)CC1,·,·,-5.8,-2.5,2.7,1.6
Brc1ccc(OCc2ccccc2)c(CNCc2ccncc2)c1,-62.0*,?,1.8,-9.4,2.0,-40.5
COc1ccc(OC)c(CNS(=O)(=O)c2ccc(-c3coc(C)n3)cc2)c1,·,·,-9.6,-3.2,9.7,0.0
C[C@H](NC(=O)c1nc[nH]c1C(=O)N1CCN(C(=O)OC(C)(C)C)CC1)C(=O)OC(C)(C)C,2.2,-0.5%,-17.2,-4.5,1.2,10.4
COc1ccc(/C=C2\CCCc3c2nc2ccccc2c3C(=O)OCC(=O)c2c(N)n(C)c(=O)n(C)c2=O)cc1,·,?,-39.6*,-1.2,-0.7,·
CCCNC(=O)N1[C@H](c2cccs2)[C@@H](C)C(=O)[C@@H](C)[C@@H]1c1cccs1,·,·,18.5,-0.6,1.8,-9.2
O=C(NCCN1C(=O)S/C(=C\c2ccc(F)cc2)C1=O)C1CCN(S(=O)(=O)c2cccs2)CC1,-1.8,1.3%,-14.6,-2.8,15.0,-14.3
CCCC1=NN2C(=N)/C(=C\c3cc(C)n(-c4cc(C)cc(C)c4)c3C)C(=O)N=C2S1,-57.5*,3.3%,-60.3*,-1.3,40.0*,-9.3
CCCCOc1ccc(C(=O)NCCN2CCC(n3c(=O)[nH]c4ccccc43)CC2)cc1,-59.9*,·,·,·,·,-10.6
Cn1c(=N)n(CC(=O)c2ccc(Br)s2)c2ccccc21,?,-0.4%,1.6,2.4,4.7,8.2
COc1cccc(NC(=O)c2sc3nc(C)c(C(=O)Nc4ccc(C)cc4C)c(-c4cccs4)c3c2N)c1,·,·,-0.8,-3.7,19.7,-9.9
CCOc1ccc(NC(=O)c2c(Nc3ccc(OC)cc3OC)sc(C(=O)c3ccc(Cl)cc3)c2N)cc1,·,4.9%,-24.7,-0.8,49.5*,-3.2
Cc1cccc(N2CCN(C(=O)Cn3ncc4c([nH]c5ccccc54)c3=O)CC2C)c1 (stereo not given),·,·,2.2,1.4,-0.5,12.6
COc1ccc(NC(=O)c2ccco2)cc1NC(=O)COc1ccccc1,7.1,?,-7.4,-0.7,3.0,0.3
CN(C)C(=O)C[C@@H]1CC[C@@H](NC(=O)C2CCC2)[C@@H](CO)O1,3.6,·,·,·,·,6.4
CC(C)(C)NS(=O)(=O)c1cccc(S(=O)(=O)c2cccc(S(=O)(=O)NC(C)(C)C)c2)c1,-122.5*,?,-39.2*,-0.1,5.4,-9.7
O=C(O)Cc1ccc(NS(=O)(=O)c2ccc3c(c2)OCCO3)cc1,18.9,·,·,·,·,-0.7
COc1ccc(/C=C2\N=C(SC)N(c3ccccc3OC)C2=O)cc1,-4.4,-11.2%,-34.0*,-7.7,14.4,-7.1

# Bioassay records: PubChem, National Center for Advancing Translational Sciences (NCATS)
